Screening data: PubChem BioAssay, National Center for Advancing Translational Sciences (NCATS)
D3 ag = agonists of human D3 dopamine receptor | D3R DiscoveRx beta-arrestin cells, luminescence, 90 min | max activation, % | 410,000 compounds, 0.58% hits | AID 652048; in the data active = max activation above about 30%; also: 0% is about no effect
Target sequence (P35462 whole entry, looked up): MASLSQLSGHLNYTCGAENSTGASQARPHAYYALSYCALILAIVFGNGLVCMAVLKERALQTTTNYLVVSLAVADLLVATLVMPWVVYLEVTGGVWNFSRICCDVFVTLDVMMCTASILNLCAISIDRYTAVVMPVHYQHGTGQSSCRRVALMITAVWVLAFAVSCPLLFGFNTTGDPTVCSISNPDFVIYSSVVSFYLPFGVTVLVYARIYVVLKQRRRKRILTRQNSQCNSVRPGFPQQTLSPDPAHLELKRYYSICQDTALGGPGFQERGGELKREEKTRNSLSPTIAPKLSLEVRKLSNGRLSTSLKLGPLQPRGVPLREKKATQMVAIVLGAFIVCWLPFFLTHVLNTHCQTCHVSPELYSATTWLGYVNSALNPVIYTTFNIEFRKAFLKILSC
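Cells at 1500/well, incubated overnight, then treated with pinned compounds (dopamine as control) for 90 min at 37 degrees C. DiscoveRx reagent added for 30 - 60 minutes at room temperature; luminescence read.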
DRD3 antagonist = antagonists of human D3 dopamine receptor; D3R cells, DiscoveRx beta-arrestin luminescence, antagonist mode; hits give low values; max response, negative = inhibition, %; 360,000 compounds, 2.5% hits; AID 652054; in the data active = max response below about -50%; inconclusive = no clear call, values can overlap the other calls; also: % is scaled to controls: 0 for no effect and ±100 for the full control effect
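Cells expressing the human receptor were seeded at 1500 cells/well, incubated overnight at 37 degrees C in 5% CO2, then exposed to library compounds with dopamine controls for 90 minutes at 37 degrees C before luminescent detection.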
HepG2 tox-1 = kills HepG2 cells in TGF-b inhibitor counter-screen; Potency, µM (highest dose often 46.1 µM), inactives show top-dose activity change, negative = cytotoxicity, hits mostly cytotoxic; 410,000 compounds, 0.76% hits; HepG2 CAGA-GFP viability, ATP luminescence, 18 h; also: potency is read from the fitted curve at half-maximal effect
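HepG2 CAGA-GFP cells (1000/well, DMEM with 1% FBS) received compound, then TGF-beta at 500 pg/mL final, and were incubated 18 hours at 37 degrees C. Viability was read by CellTiter-Glo luminescence. Media-only wells were set as complete cell-killing and DMSO as no toxicity.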
S2 tox = viability counter-screen for ATXN expression inhibitors. S2 cells (HEK-293 line with an ATXN2-luciferase reporter) viability, CellTiter-Fluor protease fluorescence, 24 h. Potency, µM (top dose mostly 56.7 µM), hits mostly cytotoxic. 400,000 compounds, 0.49% hits. AID 651635; also: potency is read from the fitted curve at half-maximal effect; nearly all actives have a fitted effect of over 40% in size
ATXN2 expr inh = inhibitors of ATXN2 expression; 360,000 compounds, 0.72% hits; Potency, µM (doses to about 57 µM), for inactives: at the highest dose activity change, negative = inhibition, actives largely listed as inhibitors; HEK-293 ATXN2-luciferase reporter, luminescence, 24 h; also: potency is read from the fitted curve at half-maximal effect; % is scaled to controls: 0 for no effect and ±100 for the full control effect; nearly all actives have a fitted effect of over 55% in size
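ATXN2-luciferase reporter cells (luciferase flanked by upstream and downstream ATXN2 gene portions) were treated 24 h at 37 °C with compounds at up to 57 uM. SteadyGlo luminescence gave expression; GF-AFC fluorescence gave viability.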
TGFb inhibitor = TGF-b pathway inhibition. HepG2 CAGA-GFP TGF-b/SMAD3 reporter, GFP fluorescence, 18 h; TGF-beta stimulated, 500 pg/mL final. Potency, µM (titrated, usually from 46.1 µM), inactives show at the highest dose activity, negative = inhibition, most hits filed as inhibitors. 410,000 compounds, 1.2% hits. AID 588855; also: potency is read from the fitted curve at half-maximal effect; % is scaled to controls: 0 for no effect and ±100 for the full control effect; nearly all actives have a fitted effect of over 65% in size
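Using HEPG2 CAGA-GFP reporter cells at 1000 cells/well, we pinned test compounds, stimulated with recombinant TGF-beta (500 pg/mL final) and measured total well GFP after 18 h.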
TGFb CAGA inh = TGF-b pathway inhibition, cherry-pick retest; shares compounds with TGFb inhibitor; HepG2 CAGA-GFP TGF-b reporter, GFP fluorescence, 18 h; cells stimulated with TGF-beta, 500 pg/mL; Potency, µM (top dose mostly 46.1 µM), for the others: at the highest dose activity, negative = inhibition, actives largely listed as inhibitors; 1,600 compounds, 63% hits; also: potency is read from the fitted curve at half-maximal effect; % is scaled to controls: 0 for no effect and ±100 for the full control effect; nearly all actives have a fitted effect of over 65% in size
HepG2 tox-2 = counter-screen for TGF-b inhibitors: cytotoxicity in HepG2 cells; 1,600 compounds, 27% hits; HepG2 CAGA-GFP viability, ATP luminescence, 18 h; cells stimulated with TGF-beta, 500 pg/mL; Potency, µM (top dose mostly 46.1 µM), inactives show top-dose activity, negative = cytotoxicity, most hits filed as inhibitors; AID 720535; shares compounds with TGFb inhibitor; also: potency is read from the fitted curve at half-maximal effect; % is scaled to controls: 0 for no effect and ±100 for the full control effect; nearly all actives have a fitted effect of over 70% in size
TGFb CCL64 inh = orthogonal confirmation of TGF-b inhibitors in CCL64 cells; Potency, µM (top dose mostly 46.1 µM), inactives show at the highest dose activity, negative = inhibition, most hits filed as inhibitors; shares compounds with TGFb inhibitor; CCL64 CAGA-GFP reporter, TGF-b stimulated, GFP fluorescence, 18 h; 1,600 compounds, 41% hits; also: potency is read from the fitted curve at half-maximal effect; nearly all actives have a fitted effect of over 65% in size
COP TGFb inh = blocks TGF-b signaling in HepG2 COP reporter; AID 720537; shares compounds with TGFb inhibitor; 1,600 compounds, 3% hits; HepG2 COP-GFP TGF-b reporter, GFP fluorescence, 18 h; cells stimulated by added recombinant TGF-beta; Potency, µM (highest dose often 46.1 µM), without a hit: at the top dose activity, negative = inhibition, usual class: inhibitors; also: potency is read from the fitted curve at half-maximal effect; nearly all actives have a fitted effect of over 70% in size
* hit, by the source's call; i = inactive; ? = inconclusive; · = no result given. An excerpt weighted towards active compounds, which were near 4.8% of everything screened. Unless noted, calls follow the shape of the dose curve; as a rule, active = well fitted curve in the direction sought with a large enough effect; inconclusive = small, poorly fitted or top-dose-only effect, or another doubt; inactive = no such curve, though single readings can be large; an effect the other way counts as inactive or inconclusive.

SMILES	D3 ag	DRD3 antagonist	HepG2 tox-1	S2 tox	ATXN2 expr inh	TGFb inhibitor	TGFb CAGA inh	HepG2 tox-2	TGFb CCL64 inh	COP TGFb inh
CC(C=CC1=C(C)CCCC1(C)C)=CC=CC(C)=CC(=O)O	·	·	·	·	-17%	·	·	·	·	·
OCc1ccc(-c2nn(Cc3ccccc3)c3ccccc23)o1	9	0	-50%	?	?	2.8µM*	1µM*	0.65µM*	?	5%
CC(=O)N1c2ccc(S(=O)(=O)N3CCC(C(=O)Nc4cccc(C(F)(F)F)c4)CC3)cc2CC1C (configuration not stated)	-6	-3	-19%	i	?	11µM*	16µM*	?	-23%	-8%
Cc1cccc(CS(=O)(=O)c2ncc(Cl)c(C(=O)NCc3ccc4c(c3)OCO4)n2)c1	-1	-97*	14µM*	?	·	7.9µM*	5.8µM*	13µM*	2.9µM*	?
Cc1ccc(C)c(S(=O)(=O)Nc2ccccc2C(=O)Nc2cc(C)on2)c1	3	-10	-36%	i	?	7.9µM*	?	?	?	22%
CCCc1nc2ccc(C)cn2c1Cc1ccccc1OC	3	-3	-41%	·	?	?	·	·	·	·
Cc1ccc(-c2nn(-c3ccc(F)cc3F)c3c2cnc2ccc(F)cc23)cc1	3	·	-1%	i	9%	16%	·	·	·	·
COc1ccc(-c2[nH]c(-c3cc(OC)c4c(c3)OCO4)nc2-c2ccccc2)cc1	4	7	4%	i	-18%	?	13µM*	?	?	36%
CCCCNC(=O)c1ccc2c(OCC)n(CCCC)nc2c1	5	23	0%	i	1%	2%	·	·	·	·
Cc1nn(-c2ccc(F)cc2)c(C)c1NS(=O)(=O)c1ccc2ccccc2c1	7	6	-30%	?	?	10µM*	?	?	?	20%
CC(C)n1ncc2c(C(=O)N3CCN(Cc4ccc(Cl)s4)CC3)cc(C3CC3)nc21	1	1	-1%	?	-9%	10µM*	?	-29%	?	-9%
O=C(CCC(=O)c1ccc(F)cc1)Nc1cccc(S(=O)(=O)Nc2cccc(Cl)c2)c1	1	4	-28%	i	0%	13µM*	?	?	?	19%
C/C(=N/NC(=O)c1ccncc1)C(=O)O	·	·	·	i	8%	·	·	·	·	·
Cc1ccc(CNC(=O)c2cccc3c2C(=O)c2ccc(N4CCOCC4)cc2S3(=O)=O)cc1	26	28	29%	?	-6%	-24%	·	·	·	·
Cc1nc(C)c(C(=O)N2CCCC(C(=O)c3ccc4ccccc4c3)C2)s1 (configuration not stated)	0	-3	-18%	·	0%	-22%	·	·	·	·
O=C(Nc1ccc(Cl)cc1)Nc1csc([N+](=O)[O-])c1	-11	-14	-26%	i	?	4µM*	6.5µM*	6.5µM*	5.2µM*	76%
COc1ccc(NS(=O)(=O)c2ccc(OC)c(N(C)S(=O)(=O)c3ccc(Cl)cc3)c2)cc1	-6	-15	-26%	?	?	10µM*	7.3µM*	?	?	37%
COc1cc(=O)n2c(c1C(=O)N(C)Cc1nonc1C)CCN(Cc1cc(C)ccc1C)CC2	·	·	·	i	·	·	·	·	·	·
COC(=O)c1ccc(Cn2c(C)c(C(=O)NCc3ccc(Cl)c(Cl)c3)sc2=O)o1	-9	6	-6%	i	?	13µM*	23µM*	-20%	-6%	0%
O=C(Cc1ccccc1)NCCc1ccc(Cl)cc1Cl	2	16	7%	i	-3%	-2%	·	·	·	·
O=C(N/N=C/c1ccc[nH]1)c1ccc(COc2cccc3cccnc23)cc1	0	6	2%	?	7.5µM*	1.8µM*	18µM*	?	2.1µM*	67%
CC1CCc2[nH]c3ccc(C(=O)N4CCCC(C(F)(F)F)C4)cc3c2C1 (configuration not stated)	1	-20	8%	i	6%	14µM*	?	?	21µM*	58%
COc1ccc(NC(=O)c2ccc3c(=O)n4nc(Nc5ccccc5C)sc4nc3c2)cc1Cl	2	·	-9%	i	-16%	9%	·	·	·	·
O=C(NC(c1ccc(Cl)cc1)c1cnccn1)C1CCN(Cc2ccc(Oc3ccccc3)cc2)CC1 (configuration not stated)	-12	?	-99%	?	?	?	·	·	·	·
Cc1ccc(NC(=O)CN2CCCN(Cc3cc(C)ccc3C)S2(=O)=O)c(Cl)c1	-2	·	-24%	·	·	?	·	·	·	·
CCOc1ccccc1OCCOCCOc1ccccc1[N+](=O)[O-]	3	7	0%	?	-7%	-2%	·	·	·	·
Cc1cccc(COCC(CC(C)C)N2CCN(C(=O)c3ccc(C(C)(C)C)cc3)CCC2=O)c1 (configuration not stated)	1	13	-111%	?	?	8.9µM*	?	?	?	?
COc1cc(C)c2sc3ccccc3c(=O)c2c1NCCN(C)C	-6	-6	-125%	·	·	?	·	·	·	·
